# This is one part of a sample in which hits are shown more often than they occur.
# Tgondii IFNg: inhibitors of Toxoplasma gondii growth with IFN-gamma. 69,000 tested, 3.8% active. AID 1259416. activity change, negative = inhibition, % (test concentration not listed). Toxoplasma gondii growth in IFN-gamma-treated host cells; active compounds read low; in the data active = activity change below about -70%, passing the limit was not always enough;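 note: host cells are HeLa cells infected with Toxoplasma gondii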
# Hits are given with their value; - = inactive; ! = repeats disagree.
SMILES,Tgondii IFNg
COC(=O)/C=c1\sc2nc(=O)c(C)nn2c1=O,-
CCOc1ccc(-c2nc(Cn3nnc(C(=O)Nc4c(C)cccc4C)c3C)c(C)o2)cc1,-94
CC12CCC(C(=O)N(CNc3ccc4c(c3)oc3ccccc34)C1=O)C2(C)C (stereo not drawn),-
c1cc(-c2nccn2CCn2cccn2)c2nonc2c1,-
CC(C)(C)c1ccc(/C=C/C(=O)Nc2ccc3c(c2)OCCO3)cc1,-73.0
O=C1SCCc2c1n(Cc1ccccc1)c1ccccc21,-
CN1C(=O)c2cc(NC(=O)Cc3cccs3)ccc2OC[C@@H]2O[C@H](CC(=O)NCc3ccc(-c4ccccc4)cc3)CC[C@H]21,-
CC(C)CNC(=O)c1cc2c(s1)CCN2C(=O)C1CC1,-
CCOC(=O)N1c2ccc(C(C)C)cc2C=CC1C#N (stereo not drawn),-
CCn1c(CN2CCCC(n3c(=O)oc4ccc(Cl)cc43)C2)nc2ccccc21 (stereo not drawn),-87
O=S(=O)(NCc1csc2ccc(Cl)cc12)c1ccccc1,-
Cc1ccc(C)c(C(=O)Nc2ccc(-c3nc(Cn4nc(C)cc4C)c(C)o3)cc2)c1,-75.1
O=C(/C=C/c1ccc2c(c1)OCO2)N1CCCCC1,-
Cn1nc(C2CCN(C(=O)c3cnon3)CC2)n(-c2ccccc2)c1=O,-
COc1ccc2c(c1)NC1(CCN(C(=O)Nc3ccc(OC)c(OC)c3)CC1)c1cccn1-2,-
C[C@@H]1CN([C@H](C)CO)C(=O)c2cc(NC(=O)Nc3ccc(C(F)(F)F)cc3)ccc2O[C@@H](C)CCCCO[C@H]1CN(C)S(=O)(=O)c1ccc(Cl)cc1,-
O=C(NCCc1csc(-c2ccccc2)n1)[C@H]1CSCN1S(=O)(=O)Cc1ccccc1,-
CC(C)N1C2COCC1CN(S(=O)(=O)c1cn(C)cn1)C2,-
CCn1cc(-c2ccnc3[nH]c(-c4cccc(CN(C)C)c4)cc23)c(-c2ccc(NC(=O)N(C)C)cc2)n1,-82.5
Cc1ccc(Nc2cc(C)nc3c(C)cccc23)cc1,-
CC(=O)NCc1noc2c1CN(C(=O)c1cnccn1)CC2,-
CCOc1ccc(C(=O)NCCc2csc(-c3ccc(Cl)cc3)n2)cc1,-
O=C1CCC2(CCC(NC3CCOC3)CC2)N1Cc1cccc(F)c1 (stereo not drawn),-
CC(=O)NCC1CCCN(Cc2ccc(C)c(F)c2C)C1 (stereo not drawn),-
CCN1C(=O)COc2cc3c(cc21)C(c1ccncc1F)CC(=O)N3 (stereo not drawn),-
SMILES,Tgondii IFNg
CC(C)Nc1nc2c(cc1C(=O)NCC1CC1)CCN(c1ncc(F)cn1)CC2,-
Cc1sc(NC(=O)C(C)C)c(C(=O)N[C@@H]2C[C@@H](CO)N(C)C2)c1C,-
O=C(C1CCOC1)N1CC(=O)N(C2CCCCC2)CC(OCc2ccccc2)C1 (stereo not drawn),-
O=C(NCc1ccccc1C(F)(F)F)c1cn2c(n1)CCCC2,-
CC(Nc1nc(-c2nnc(-c3ccccc3)o2)nc2ccccc12)c1ccccc1 (stereo not drawn),-93.9
Cc1ccc(NC(=O)CN2C(=O)CCc3cc(S(=O)(=O)N4CCCCC4C)ccc32)cc1C (stereo not drawn),-84
CCN1CCN(Cc2ccc(Nc3ncc(F)c(-c4cc(F)c5nc(C)n(C(C)C)c5c4)n3)nc2)CC1,-78
CN(C)S(=O)(=O)c1ccc2c(c1)cc(C(=O)NC1CCCCCCC1)n2Cc1ccncc1,-74
CCCCCC(=O)O[C@]1(C(C)=O)CC[C@H]2[C@@H]3CCC4=CC(=O)CC[C@]4(C)[C@H]3CC[C@@]21C,-
CCOc1ccc(-c2nc3c(s2)CN(S(=O)(=O)c2ccccc2C)CC3)cc1,-94
COc1ccc(CN(CCCn2ccnc2)Cc2ccc3c(c2)CCCN3C)cc1,-
COc1ccc(S(=O)(=O)N(C)C[C@@H]2OCCCC[C@@H](C)Oc3ccc(NC(=O)Cc4ccccc4)cc3C(=O)N([C@@H](C)CO)C[C@@H]2C)cc1,-
CN(CC(=O)Nc1ccc2c(c1)OCO2)Cc1ccccc1,-
Cc1cccc(-c2nnc(-c3nc(NCCN4CCCC4)c4ccccc4n3)o2)c1,-90
COc1ccc(S(=O)(=O)NCCc2csc(-c3cccc(F)c3)n2)cc1F,-
COc1cc(N2CCCC(N3CCCC3=O)C2)ncn1 (stereo not drawn),-
Cc1cc(C)c(N2C(=O)C3C(c4ccccc4)C=CC(c4ccccc4)C3C2=O)c(C)c1 (stereo not drawn),-98.8
Cc1cccc(CN2CCN(Cc3cnn(C)c3)CC2)c1,-
CCOC(=O)[C@H](C)C[C@@H](Cc1ccc(-c2ccccc2)cc1)NC(=O)CCC(=O)O,-
CS(=O)(=O)N1Cc2ccccc2C2(CCN(C3CCOCC3)CC2)C1,-
COC(=O)CC1C(=O)NCCN1C(=O)c1cc2n(n1)CCN(C(C)C)C2 (stereo not drawn),-
O=C1CCc2cc(S(=O)(=O)N3CCc4ccccc43)cc3c2N1CCC3,-
CC(C)n1c(SCC(=O)O)nc2ccccc21,-
CN1[C@@H]2CC[C@H]1CC(OC(=O)c1c[nH]c3ccccc13)C2 (stereo partly drawn),-
CC(=O)c1sc(-c2ccc(C(C)(C)C)cc2)cc1N,-
SMILES,Tgondii IFNg
Cc1nc2nc(C(=O)NC(C)c3nc4ccccc4s3)cc(C(C)(C)C)n2n1 (stereo not drawn),-
O=C(Nc1cccc(F)c1)c1c(O)c2cccnc2n(-c2cccc(F)c2)c1=O,-
CC(C)n1c(CN2CCC3(CCC(=O)N(C)CC3)CC2)nc2ccccc21,-
CC(C)N1CCc2[nH]nc(C(=O)N3CCOCC3)c2C1,-
CCOC(=O)c1c[nH]c(C(=O)OCC)c1O,-
CCN(CC)CCNC(=O)c1ccc2nnc(C3CN(CC4CC4)CCN3C)n2c1 (stereo not drawn),-
COc1ncccc1-c1cc(C(=O)NC2CC2)ccn1,-
COc1ccc(-c2nc(NCc3ccccc3Cl)c3ccccc3n2)cc1,-
CCO[C@@H]1CCN(C(=O)C(C)C)[C@@H]2CCO[C@H]21,-
C[C@@H]1CCCCO[C@@H](CN(C)Cc2ccc(Cl)c(Cl)c2)[C@@H](C)CN([C@H](C)CO)C(=O)c2cc(NS(=O)(=O)c3cccs3)ccc2O1,-
Cn1c(=O)c2c(nc(N3CCN=C3SCC(N)=O)n2Cc2ccccc2)n(C)c1=O,-
COc1cccc(-c2nc3c(s2)CN(C(=O)Nc2ccccc2C)CC3)c1,-
CC(C)c1nc2ccc(Br)cn2c1NC1CCCCC1,-
c1ccc(C[C@@H]2CNCC[C@H]2OCc2ccccn2)cc1,-
O=c1oc(-c2ccccc2)nc2c1C1(CCCC1)Cc1ccccc1-2,-
COc1cc(C(C)=O)ccc1OCc1cc(C(=O)NCC(F)(F)F)no1,-
CCCc1ccc(S(=O)(=O)N2CCc3nc(-c4ccc(OC)cc4)sc3C2)cc1,-
COc1ccccc1C(=O)NCCc1sc(-c2ccc(Cl)cc2)nc1C,-107
O=C(NNc1nc2cc(F)ccc2n2cccc12)c1cnccn1,-81
CC(NCCc1ccc(O)cc1)C(O)c1ccc(O)cc1 (stereo not drawn),-
Cc1noc(CN(C)C(=O)C2CCCCN2Cc2ccccc2)n1 (stereo not drawn),-
CC(c1cccc(-c2cc(O)cc(C(=O)O)c2)c1)N(C)C (stereo not drawn),-
Cc1nc(C2CCN(Cc3ccnn3C)CC2)nc2c1CCCN2CCc1ccccc1,-
CCOCC1CN(C(=O)/C=C/c2cccs2)Cc2c1cnn2C (stereo not drawn),-
Cc1ccc(Nc2nc(C(=O)NC3CCCC3)nc3ccccc23)cc1,-
Cc1ccc(C(=O)NCCc2sc(-c3ccc(Cl)cc3)nc2C)cc1C,-
CN(C)CCN1CCN(C(=O)c2ccno2)Cc2cccnc21,-
O=C(NCCSCc1ccco1)c1cnn(-c2ccccc2)c1C(F)(F)F,-
CC(Nc1ncnc2ccccc12)c1ccccc1 (stereo not drawn),-93.4
